Laboratory results as given in PubChem BioAssay (NCI).
This is part of a sample that, as a whole, favours compounds with a hit. Of some 83,000 tested, about 20% had one in any assay.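 Percent growth is the endpoint: 0 to 100 indicates growth inhibition (40 means 60% inhibition), 0 means no net growth, and negative values indicate cell death.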 Activity calls are given as the source filed them.

Each compound was assayed on IGROV1 ovarian (assay: NCI-60 one-dose screen, 48 h (100 = growth as untreated, 0 = no growth, -100 = all killed)). Settings: 10 µM.
Protocol: Growth inhibition of the IGROV1 human tumor cell line is measured as a screen for anti-cancer activity. Cells are grown in 96 well plates and exposed to the test compound for 48 hours. Compounds are tested at a single concentration, which is 10^-5 M for most compounds. The reported endpoint is percent growth (GI% or GIPRCNT), where numbers from 0 - 100% represent growth inhibition, and numbers from -100% - 0 represent cell death. For example, a value of 40 represents 60% growth inhibition. A value of 0 means no net growth occurred over the course of the experiment. A value of -40 indicates 40% of cells at the beginning of the experiment died by the end of the experiment. A value of -100 means all cells are dead at the end of the experiment.
NCI-60 Human Tumor Cell Lines Screen was performed using the standard one-dose NCI protocol, which is described in more detail at https://dtp.cancer.gov/discovery_development/nci-60/default.htm.
Compounds with GIPRCNT values below 10 were considered active. Activity score was based on GIPRCNT using the following formula: […]
Score is 0 for GIPRCNT values of 100 or above, 50 for GIPRCNT values of 0, and 100 for GIPRCNT values of -100.

Compound | growth
N#C[Se]CCN1C(=O)C2C(C1=O)[C@H]1C=C[C@@H]2S1 (stereo not given in full) | -54.4% (active)
CN=C(NN)NN | 112% (inactive)
[Cl][Hg][n]1cnc2c(Cl)c(Cl)c(Cl)cc21 | 99.7% (inactive)
COc1ccc2c(c1)NC1=C(C(=O)OC1)C2c1cc(OC)c(OC)c(OC)c1 (stereo not given) | 12% (inactive)
[Br][Pb]([c]1ccccc1)([c]1ccccc1)[c]1ccccc1 | -50.9% (active)
CNC(=O)Oc1cccc(N(C)C)c1 | 108% (inactive)
CC1(C)N=C(N)N=C(N)N1c1ccc(CNC(=O)Nc2ccc(S(=O)(=O)F)c(Cl)c2)c(Cl)c1 | 30.6% (inactive)
O=[As]c1ccc(C(=O)c2ccc(Oc3ccccc3)cc2)cc1 (stereo not given) | -54.1% (active)
O=C1NC(=S)NC(=O)C1=Cc1ccccc1 | 119% (inactive)
COc1cc(C2=NN(c3ccccc3)C(c3sc(N(CCCl)CCCl)nc3Cl)C2)cc(OC)c1OC (stereo not given) | 106% (inactive)
C=CCc1ccc(OC(=O)Cc2ccccc2)c(OC)c1 | 99.8% (inactive)
CCOc1ccc(C(O)CN(C)Cc2ccccc2)cc1Cl (stereo not given) | 106% (inactive)
COc1cc(N(CCCl)CCCl)ccc1C=Nc1ccccc1C(=O)O | 84.1% (inactive)
CC(=O)Oc1ccc(Cl)cc1 | 114% (inactive)
CC(C)(NC(=O)c1nn(CCCCCF)c2ccccc12)c1ccccc1 | 101% (inactive)
C/C(=C\c1cc(C(F)(F)F)n(-c2ccc(N)cc2)n1)[C@@H]1C[C@@H]2O[C@]2(C)CCC[C@H](C)[C@H](O)[C@@H](C)C(=O)C(C)(C)[C@@H](O)CC(=O)O1 | 31.1% (inactive)
C/C(=N/OC(=O)N(C)C)c1cc(Cl)ccc1Cl | 104% (inactive)
C[C@@H]1CC[C@@H]2[C@@H]1[C@H](OC(=O)/C=C/C1CCCCC1)[C@]1(C3CCCCC3)C[C@@H](OC(=O)CO)[C@@]2(C)O1 | 75.7% (inactive)
CC(C)CCC1(CCO)C(=O)NC(=S)NC1=O | 116% (inactive)
CC(=O)[O][Hg][CH2]C1(C)COC(C)([CH2][Hg][O]C(C)=O)CO1 (stereo not given) | -81% (active)

Compound | growth
CC(=O)O[C@H]1CCC2C3CCC4=C/C(=N/O)CCC4(C)C3CCC21C (stereo not given in full) | 87.6% (inactive)
OB([O][Hg][c]1ccccc1)[O][Hg][c]1ccccc1 | -54.3% (active)
COC[CH2][Hg][C]#[C][Hg][CH2]COC | 80.2% (inactive)
O=C(NCCNC(=O)c1ccc([As](O)O)cc1)c1ccc([As](O)O)cc1 | 110% (inactive)
CC[C@@]1(C2O[C@@H](C3O[C@@](O)(CC)[C@H](C)C[C@@H]3C)C[C@@H]2C)CC[C@H]([C@]2(C)CCC3(C[C@H](O)[C@@H](C)[C@@H]([C@H](C)[C@@H](OC)[C@H](C)C(=O)O)O3)O2)O1 (stereo not given in full) | 36.9% (inactive)
C=CCN1C(=O)C(CC)(CCC(C)C)C(=O)NC1=S (stereo not given) | 108% (inactive)
N#C[Se]CCCNS(=O)(=O)C1CC2C=CC1C2 (stereo not given) | -52.5% (active)
OC1CCCCC1N1CCC(c2ccccc2)CC1 (stereo not given) | 112% (inactive)
C=CCC1(CC)C(=O)NC(=S)NC1=O | 107% (inactive)
CCC1CN1P(=O)(OCCOC)N1CC1CC (stereo not given) | 111% (inactive)
O=C(O)c1nn(Cc2ccc(Cl)cc2)c2ccccc12 | 122% (inactive)
C=C=[CH][Sn]([c]1ccccc1)([c]1ccccc1)[c]1ccccc1 | -22.2% (active)
Cc1cc(C)nc(C)c1.[Cl][Hg][Cl] | 106% (inactive)
NC(=O)C(Cl)Cl | 102% (inactive)
Oc1ccc2c3c1O[C@H]1c4[nH]c5ccccc5c4C[C@@]4(O)C(C2)N(CC2CC2)CC[C@]314 | 97.5% (inactive)
Nc1ccc([N+](=O)[O-])c2c1Oc1ccccc1O2 | 28% (inactive)
Nc1ncnc2c1c(C(=O)NO)cn2C1OC(CO)C(O)C1O (stereo not given) | -71.1% (active)
CCN(CC)CCOc1c(C(C)C)cccc1C(C)C | 101% (inactive)
c1ccc([As]=[As]c2ccccc2)cc1 (stereo not given) | -84.1% (active)
CC1=C(SCCC(=O)OCC(=O)NCCC[Te]c2ccccc2)C(=O)c2ccccc2C1=O | -35.5% (active)
